Screening data (PubChem BioAssay)
An excerpt weighted towards active compounds, which were near 19% of everything screened.
IL-1B inflam inh – blocks inflammasome-driven IL-1 beta release | activity change, % at 57.5 µM | 360,000 compounds, 4.7% hits | THP-1 LPS/ATP IL-1B secretion, AlphaLISA, 16 h; active compounds read low; in the data active = activity change below about -50%; inconclusive = mostly about -30% to -49%
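Secreted IL-1B measured by AlphaLISA bead assay after 16 h compound exposure of THP-1 cells; compounds (final up to 57.5 uM) added 1 h before LPS (250 ng/mL) and ATP (1.25 mM) stimulation; lower signal means less secretion.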
HT1080 IDH1KD tx – toxicity to HT-1080 IDH1 knockdown cells (counter line); HT-1080 IDH1 knockdown viability, ATP luminescence, 48 h; 360,000 compounds, 2% hits; Potency, µM (titrated, usually from 46.1 µM), inactives show at the top dose activity, negative = toxicity, usual class: cytotoxic; AID 686971;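 note: potency is the fitted concentration of half-maximal effect; 0% = DMSO wells and -100% = cell-free medium wells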
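After a 2 h attachment period, IDH1KD HT-1080 cells took pin-transferred compound for 48 h at 37 °C; ATP-based luminescence after 10 min room-temperature reagent incubation reported viability.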
TDP1 cell CPT – growth inhibition of DT40 Tdp1-/-;hTDP1 cells with camptothecin (screen for TDP1 inhibitors); Potency, µM (doses to about 46.2 µM), inactives show at the top dose activity change, negative = growth inhibition, usual class: inhibitors; chicken DT40 Tdp1-/-;hTDP1 cells + 20 nM CPT, ATP luminescence, 48 h; 420,000 compounds, 12% hits; note: potency is the fitted concentration of half-maximal effect; nearly all actives have a fitted effect of over 55% in size
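Chicken DT40 Tdp1-/- cells stably complemented with human TDP1 were seeded at 400 cells/well in medium containing 20 nM camptothecin, exposed to pin-transferred compounds, and grown at 37 °C for at least 48 hr. Viability was read as ATP luminescence.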
DT40 TDP1 no CPT – qHTS for Inhibitors of human tyrosyl-DNA phosphodiesterase 1 (TDP1): qHTS in cells in absence of CPT; DT40 Tdp1-/- hTDP1 cells, no CPT, ATP luminescence, 48 h; Potency, µM (series often up to 46.2 µM), for the others: at the top dose activity change, negative = growth inhibition, actives largely listed as inhibitors; 420,000 compounds, 15% hits; note: potency is the fitted concentration of half-maximal effect; nearly all actives have a fitted effect of over 55% in size
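DT40 Tdp1-/-;hTDP1 cells, no CPT (DMSO vehicle only), 400 cells/well; compounds pin-transferred; ≥48 hr, 37 °C; CellTiter-Glo 30 min RT dark, luminescence read.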
ELG1 DNA repair – blocks ELG1-dependent DNA repair in HEK293T cells; AID 504467; HEK293T ELG1-luciferase reporter, luminescence, 16 h; DNA damage induced by 5-fluorouridine; Potency, µM (titrated, usually from 46.1 µM), inactives show top-dose activity change, negative = inhibition, usual class: inhibitors; 330,000 compounds, 2.3% hits; note: potency is the fitted concentration of half-maximal effect; nearly all actives have a fitted effect of over 55% in size
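Overnight (16 hr) co-exposure of 2,000 cells/well to 5-fluorouridine and compound at 37 °C preceded detection. Luciferase was quantified via ONE-Glo luminescence; loss of signal denotes inhibition.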
HT1080NT lethal – kills 2HG-producing HT-1080-NT fibrosarcoma cells; HT-1080-NT fibrosarcoma viability, CellTiter-Glo ATP luminescence, 48 h; Potency, µM (series often up to 46.1 µM), without a hit: top-dose activity, negative = less viability, usual class: cytotoxic; 360,000 compounds, 1.6% hits;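 note: NT is the 2HG producing partner of a matched IDH1 knockdown line; potency is the fitted concentration of half-maximal effect; 0% = DMSO-treated cells and -100% = media-only wells without cells; nearly all actives have a fitted effect of over 55% in size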
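Read-out is CellTiter-Glo luminescence after 10 minutes at room temperature, following 48 hours' compound treatment of HT-1080-NT cells (750 cells/well, RPMI, 5% FBS, 37 degrees C).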
Numbers without * were called inactive; [ ] = dose if it differs, or a comment. Unless noted, calls come from the whole dose curve; as a rule, active = well fitted curve in the direction sought with a large enough effect; inconclusive = small, poorly fitted or top-dose-only effect, or another doubt; inactive = no such curve, though single readings can be large; an effect the other way counts as inactive or inconclusive. Unless noted, % is set by controls: 0 for no effect and ±100 for the full control effect.

How did COc1ccc2ncc3c(-c4ccc(C)c(C)c4)nn(CC(=O)NC4CCCCC4)c3c2c1 do in these assays?
TDP1 cell CPT: 8.2µM*; DT40 TDP1 no CPT: 12µM*

Results for CC(C)OC(=O)c1ccc2ccc(-c3ccccc3)nc2c1 ?
IL-1B inflam inh: 57; HT1080 IDH1KD tx: -16%; TDP1 cell CPT: inconclusive; DT40 TDP1 no CPT: 16µM*; HT1080NT lethal: -8%

How did COc1cc(/C=C/C(=O)N2CCN(c3n[nH]c(=O)[nH]c3=O)CC2)cc(OC)c1OC do in these assays?
IL-1B inflam inh: 3; HT1080 IDH1KD tx: 18%; TDP1 cell CPT: inconclusive; DT40 TDP1 no CPT: -13%; ELG1 DNA repair: inconclusive; HT1080NT lethal: -4%

Results for O=C(CC[C@H]1O[C@@H](n2cnc3c(NC(=O)c4ccccc4)ncnc32)[C@H](O)[C@@H]1O)NCc1ccc2c(c1)OCO2 ?
IL-1B inflam inh: 1; HT1080 IDH1KD tx: 3%; TDP1 cell CPT: 10%; DT40 TDP1 no CPT: 8%; HT1080NT lethal: 29%

How did CCOc1ccc(OCCC(=O)N(CC)CC(=O)NCc2cccs2)cc1 do in these assays?
IL-1B inflam inh: 4; HT1080 IDH1KD tx: 2%; TDP1 cell CPT: inconclusive; DT40 TDP1 no CPT: 5%; ELG1 DNA repair: -2%; HT1080NT lethal: -2%

Results for CCCc1nc(SCC(=O)Nc2nc3c(s2)CCCC3)c2ccccc2n1 ?
IL-1B inflam inh: -24; HT1080 IDH1KD tx: 3%; TDP1 cell CPT: inconclusive; DT40 TDP1 no CPT: -1%; ELG1 DNA repair: -11%; HT1080NT lethal: 0%

What do the screens show for `CCN1C(=O)[C@H]2[C@@H](c3ccc(-c4ccc(Cl)c(Cl)c4)cc3)N[C@@](CC(C)C)(C(=O)OC)[C@H]2C1=O`?
IL-1B inflam inh: 0; HT1080 IDH1KD tx: 2%; TDP1 cell CPT: 4.1µM*; DT40 TDP1 no CPT: inconclusive; ELG1 DNA repair: -12%; HT1080NT lethal: 2%

How did Cc1cc(Br)ccc1NC(=O)CNC(=O)CSc1ncccn1 do in these assays?
IL-1B inflam inh: 0; HT1080 IDH1KD tx: 12%; TDP1 cell CPT: -9%; DT40 TDP1 no CPT: -14%; ELG1 DNA repair: 2%; HT1080NT lethal: 11%

How did CCOc1ccc(NC(=O)CN(C)C(=O)c2ccc(N3CCCC3)c([N+](=O)[O-])c2)cc1OCC do in these assays?
IL-1B inflam inh: -4; HT1080 IDH1KD tx: -10%; TDP1 cell CPT: 0%; DT40 TDP1 no CPT: -20%; ELG1 DNA repair: -28%; HT1080NT lethal: -1%

Results for CN(C)S(=O)(=O)N1CCCC(C(=O)c2ccc(-c3ccccc3)cc2)C1 (centres undefined) ?
IL-1B inflam inh: -23; HT1080 IDH1KD tx: -1%; TDP1 cell CPT: inconclusive; DT40 TDP1 no CPT: 23µM*; ELG1 DNA repair: -11%; HT1080NT lethal: -1%

How did Cc1c(C(=O)N2CCOc3ccc(Cl)cc3C2)sc2ncnc(NCCc3ccccn3)c12 do in these assays?
TDP1 cell CPT: -11%[9.04 µM]; DT40 TDP1 no CPT: inconclusive

Results for Cc1ccccc1Nc1c(-c2cccnc2)nc2ccccn12 ?
IL-1B inflam inh: inconclusive; HT1080 IDH1KD tx: -11%; TDP1 cell CPT: 21µM*; DT40 TDP1 no CPT: inconclusive; ELG1 DNA repair: -1%; HT1080NT lethal: -9%
